Screen size: about 52,000 compounds; about 4,300 (8.3%) were called active. What follows is part of a selection rich in actives, with near analogues and random picks from the rest. Values without a mark were called inactive. Cut-off read from the data, not from the text of the source: active = survival mostly below about 52% (no sharp cut-off); inactive = mostly above about 56%.

This assay has as its system DeltatarO mutant. Nature of the assay: growth inhibition of S. aureus wild type versus tarO mutant, primary screen, teichoic acid synthesis inhibitors, RN4220, OD600 (AID 463173). To be noted: OD600, 18 h, stronger effect = lower value, screened at 18.75 µg/mL (by protocol).
Consider `COc1ccc(C(=O)n2nc(N)c3cc4ccc(C)cc4nc32)cc1OC`, for which the survival is 94%.
As for `Cc1ccc(C)c(-n2c(CCC(=O)O)ccc2-c2ccc(Cl)cc2)c1`, the figure is 75%.
Take `CCOc1ccc(NC(=O)c2cnn(-c3ccccc3)c2-n2cccc2)cc1`: the survival is 71%.
The value for `CCOC(=O)c1ccc(N2C(=O)c3[nH]nc(-c4ccc(OC)cc4)c3C2c2ccc(C)cc2)cc1` (stereo not given) was 81%.
Regarding `Cc1ccc2nc(/C(C#N)=C/c3ccccc3F)[nH]c2c1`, the survival was 31% (active).
The value for `COCCCNC(=O)CSc1nc2cc(OC)c(OC)cc2c2nc(-c3ccccc3)nn12` was 78%.
The value for `COc1cc(CCNC(=O)c2ccc3c(c2)c(C)c(C)n3Cc2cccc(C)c2)cc(OC)c1OC` was 80%.
As for `CCOc1ccc(NC(=O)CCCc2nnc3n(C)c(=O)c4sccc4n23)cc1`, the figure is 78%; as for `CCCc1cc(=O)[nH]c(SCc2nc(-c3ccccc3)no2)n1`, 0% (active); as for `COc1ccc(-c2nc3n(n2)C(c2ccccc2OC)C(C(=O)Nc2cccnc2)=C(C)N3)cc1` (stereo not given), 80%.
With `Cc1nc2nc(C)c(NS(=O)(=O)c3ccc(CC(C)C)cc3)c(=O)n2[nH]1`, the survival was 89%.
The value for `Cc1ccc(CN(Cc2ccco2)C(=O)COc2ccc(Cl)cc2Cl)cc1` was 96%.
For the compound `CCOc1ccccc1CNC(=O)C1CCN(c2nnc(C)c3c(C)n(-c4ccc(C)cc4)nc23)CC1`, the survival is 68%.
With `Cc1cccc(C)c1OCCn1c(CCNC(=O)C2CCCCC2)nc2ccccc21`, the survival is 57%.
The value for `COc1ccccc1/C=C/c1nc(C#N)c(NCCc2ccccc2)o1` was 71%; that for `CCN(Cc1ccccc1)C(=O)c1nn(-c2ccc(OC)cc2)c(=O)c2c1c1ccccc1n2C` was 68%; that for `CCOCCCN(Cc1ccco1)C(=O)c1cc2c(=O)[nH]c3ccc(C)cc3c2s1` was 88%.
The value for `Cc1ccc(CNC(=O)c2cc(-c3ccc(Cl)cc3)on2)cc1` was 93%; that for `Cc1oc2ccc(O)c(CN(C)Cc3ccccc3)c2c1C(=O)Nc1cccc(Cl)c1C` was 11% (active); that for `COc1ccc(CN(C)c2ccc(-c3nc(-c4ccc(OC)c(OC)c4)no3)cc2[N+](=O)[O-])cc1` was 62%.
The value for `Cc1ccc(C(=O)c2oc3ccccc3c2NC(=O)c2cc(-c3ccccc3)on2)cc1` was 77%; that for `Nc1nn(-c2ccccc2)nc1C(=O)OCc1ccccc1Br` was 11% (active).
With `COc1ccc(OC)c(NC(=O)Cc2c(C(=O)O)[nH]c3ccc(Cl)cc23)c1`, the survival was 54%.
As for `Cc1ccc(C)c(N(C)C(=O)CCNC(=O)Cn2cnc3ccccc3c2=O)c1`, the survival was 69%.
The value for `O=C(Nc1nnc(S(=O)(=O)N2CCN(c3ccc(F)cc3)CC2)s1)c1ccc(Cl)cc1` was 57%.
